# Measurements published in the supplement of paper PMC10127200.
# Structures can show the parent of a compound that is named as a salt.
# Test system: HEPG2
# Experiment: Euclidean distance of Cell Painting phenotypic profile (signed KS, 77 features) to DMSO centroid (dimensionless distance); higher = stronger phenotypic change vs DMSO (phenoactivity)
# Conditions: 48 h; 5 or 10 uM (library dependent)
# Method in brief: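 Five cancer lines and a healthy fibroblast line received library compounds at 10 or 5 uM (library-dependent, 0.1% DMSO final) for 48 h. Stained cells were imaged confocally at 20X (9 fields/well). Harmony extracted 77 features, each scored as a signed Kolmogorov-Smirnov statistic against same-plate vehicle wells. Profiles were plate-position corrected, correlation-weighted and replicate-averaged at the top dose. Phenoactivity is the Euclidean distance from each profile to the median vehicle profile.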
row,SMILES,Euclidean distance
1,CN1[C@@H]2CC[C@H]1C[C@@H](OC(=O)C(CO)c1ccccc1)C2 (some centres undefined) [Atropine sulfate monohydrate],0.719
2,CN1CCN(c2nc3ccccc3nc2Cl)CC1,0.638
3,O=C([O-])C(Cl)Cl.[Na+] [Sodium dichloroacetate (DCA)],0.496
4,CC(Cc1ccc(O)cc1)NCC(O)c1cc(O)cc(O)c1 (centres undefined) [Fenoterol hydrobromide],0.461
5,CCC(COC(=O)c1cc(OC)c(OC)c(OC)c1)(c1ccccc1)N(C)C (centres undefined) [Trimebutine],1.26
6,O=C/C=C/c1ccccc1 [Cinnamaldehyde],1.14
7,COc1ccc2c(c1)[nH]c1c(C)nccc12 [Harmine hydrochloride],1.06
8,CC(=O)OCC1=C(C(=O)O)N2C(=O)[C@@H](N)[C@H]2SC1 [7-Aminocephalosporanic acid],0.55
9,CN1c2ccccc2C(NCCCCCCC(=O)O)c2ccc(Cl)cc2S1(=O)=O (centres undefined) [Tianeptine sodium],0.471
10,CCCN1C[C@H](CSC)C[C@@H]2c3cccc4[nH]cc(c34)C[C@H]21 [Pergolide Mesylate],0.589
11,CC[C@H]1[C@@H]2C[C@H]3[C@@H]4N(C)c5ccccc5[C@]45C[C@@H]([C@@H]2[C@H]5O)N3[C@@H]1O [Ajmaline],0.486
12,Cc1cccc(C)c1NC1=NCCCS1 [Xylazine],0.887
13,Cn1c(CCCC(=O)O)nc2cc(N(CCCl)CCCl)ccc21 [Bendamustine],0.64
14,C[C@@H]1CC[C@@]2(OC1)O[C@H]1C[C@H]3[C@@H]4CC=C5C[C@@H](O[C@@H]6O[C@H](CO)[C@@H](O[C@@H]7O[C@@H](C)[C@H](O)[C@@H](O)[C@H]7O)[C@H](O)[C@H]6O[C@@H]6O[C@@H](C)[C@H](O)[C@@H](O)[C@H]6O)CC[C@]5(C)[C@H]4CC[C@]3(C)[C@H]1[C@@H]2C [Dioscin],1.15
